PI4K2A inh: PI4K2A (human) kinase inhibition. Q9BTU6. purified PI4K2A, ADP-Glo luminescence, 1 h; hits give low values. activity change, negative = inhibition, % at 76.9 µM. actives 0.13% (n = 420,000); in the data active = activity change below about -50%; inconclusive = mostly about -30% to -49%;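 also: -100% = wells without enzyme as full effect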
Target sequence (Q9BTU6 whole entry, looked up): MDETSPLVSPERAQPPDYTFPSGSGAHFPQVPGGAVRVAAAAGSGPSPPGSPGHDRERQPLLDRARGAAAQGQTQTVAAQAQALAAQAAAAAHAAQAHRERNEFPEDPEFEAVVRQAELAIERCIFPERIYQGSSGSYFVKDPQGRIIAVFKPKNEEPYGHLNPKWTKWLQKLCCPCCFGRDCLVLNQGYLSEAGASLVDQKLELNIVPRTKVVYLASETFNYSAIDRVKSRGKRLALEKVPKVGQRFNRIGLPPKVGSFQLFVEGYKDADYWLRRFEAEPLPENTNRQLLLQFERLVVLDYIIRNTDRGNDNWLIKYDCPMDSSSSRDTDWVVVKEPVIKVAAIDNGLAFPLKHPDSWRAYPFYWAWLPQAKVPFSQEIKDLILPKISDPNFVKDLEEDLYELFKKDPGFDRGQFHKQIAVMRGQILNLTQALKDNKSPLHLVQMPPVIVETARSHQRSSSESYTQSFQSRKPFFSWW
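In this quantitative HTS, ADP production by PI4K2A was quantified luminescently after 1 h at ambient temperature; 100 microM adenosine served as plate-quality control.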
DRD3 agonist: agonists of human D3 dopamine receptor; max activation, %; AID 652048; actives 0.58% (n = 410,000); P35462; D3R DiscoveRx beta-arrestin cells, luminescence, 90 min; in the data active = max activation above about 30%; also: 0% is about no effect
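Agonist-mode cell screen: cells plated at 1500/well and incubated overnight at 37 °C, then exposed to library compounds for 90 min at 37 °C. Detection reagent was added for 30–60 min at room temperature, and luminescence was read.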
PI5P4K alpha inh: inhibitors of human PI5P4K alpha. AID 652105. PI5P4Kalpha enzyme, ADP-Glo luminescence, 60 min; hits give low values. actives 1.2% (n = 330,000). max response, %. P48426; active = max response of -50% or lower; inconclusive = between -30% and -50%; inactive = -30% or higher; also: value at the top dose of about 77 µM; % is scaled to controls: 0 for no effect and ±100 for the full control effect
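Enzyme plus substrate dispensed, test compounds pinned in, then ATP (5 microM final) added. After 60 min at RT, ADP-Glo reagent 1 for 45 min and reagent 2 for 30 min preceded luminescence imaging.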
LDHA inh: blocks human lactate dehydrogenase A. P00338. purified LDHA, NADH/diaphorase-resazurin fluorescence; hits give low values. activity change, % (values are at about 110 or 230 µM). actives 0.15% (n = 480,000); in the data active = activity change below about -30%; inconclusive = mostly about -25% to -30%;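 also: plate controls were DMSO wells for no effect and wells without enzyme for full effect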
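Enzyme activity of human lactate dehydrogenase 5 (2 nM; 0.06 mM NADH, 0.2 mM pyruvate, 5 min, RT) is measured via a resazurin/diaphorase fluorescence readout of residual NADH.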
D3 antag: D3 dopamine receptor (human) antagonism | P35462 | D3R cells, DiscoveRx beta-arrestin luminescence, antagonist mode; hits give low values | max response, negative = inhibition, % | actives 2.5% (n = 360,000) | AID 652054; in the data active = max response below about -50%; inconclusive = no clear call, values can overlap the other calls; also: % is scaled to controls: 0 for no effect and ±100 for the full control effect
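Cells plated overnight at 1500 cells/well, then exposed to library compounds with dopamine controls for 90 minutes at 37 degrees C. DiscoveRx reagent added for 30–60 minutes at room temperature; luminescence read, quantitative HTS format.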
The depositor's hits bear a star; ? = inconclusive; / = no result shown; ! = not active in a repeat. Hits are enriched below; roughly 3.3% of the tested compounds scored in any of these assays.

SMILES | PI4K2A inh | DRD3 agonist | PI5P4K alpha inh | LDHA inh | D3 antag
COc1ccc(S(=O)(=O)N(CCCN2CCOCC2)Cc2cccc3ccccc23)cc1 | 3 | -20 | 13 | -2 | -85*
C/C(=N/NC(N)=O)c1ccc([N+](=O)[O-])cc1 | / | / | / | -5 | /
Cn1cc(CN2CCc3ccccc3C2)c2ccccc21 | 3 | -28 | / | 3 | -95*
CC(=O)c1cccc(CN2CCN(C3CCCCC3)C(CCO)C2)c1 (stereo not given) | 5 | -7 | 1 | -6 | -54*
c1ccc(Cc2noc(CN3CCN(CCOc4ccccc4)CC3)n2)cc1 | 4 | 16 | -1 | 2 | -53*
Cc1cccc(NC(=O)c2ccccc2NC(=O)CSc2ncnc3ccccc23)c1 | / | / | / | 4 | /
O=C(NCCCN1CCCC1)C1CCC(=O)N1C1CCCCC1 (stereo not given) | 0 | 1 | / | -10 | -12
O=C(Nc1ccccc1-c1ccccc1)c1ccc(F)cc1 | / | / | / | 1 | /
Cc1cc2c(cc1C)NC(c1ccccc1)C1=C(CC(C)(C)CC1=O)N2 (stereo not given) | / | / | / | -10 | /
O=C(Cn1nnnc1-c1ccc(Br)cc1)N1CCCCC1 | / | / | / | -17 | /
COc1ccccc1CNCc1ccco1 | / | / | / | 11 | /
COC(=O)C(Cc1ccccc1)OS(N)(=O)=O (stereo not given) | 0 | -12 | -3 | -6 | -58*
Cc1cc(-c2nn(-c3ccccc3F)cc2CN2CCCC(CO)C2)c(C)s1 (stereo not given) | -3 | -4 | 4 | -5 | -53*
CC(C)c1ccc(C(=O)N2CCN(C(=O)c3cccc4ncccc34)CC2)cc1 | / | / | / | 7 | /
Cn1c(SCC(=O)NCc2ccccc2CN2CCOCC2)nnc1-c1ccc(Cl)cc1 | / | / | / | -1 | /
Cc1cc2oc(=O)cc(CN3CCCC(C)C3)c2cc1C (stereo not given) | / | / | / | 9 | /
CCS(=O)(=O)N1CCC(NC(=O)c2ccccc2C(=O)c2ccc(Cl)cc2)CC1 | / | / | / | -31* | /
Cc1ccc(C)c(NC(=S)NCC(c2ccccc2)N(C)C)c1 (stereo not given) | 3 | -39 | 9 | -7 | -60*
CCCCCNc1nc(NCCCO)c(C#N)c2c1CN(C)CC2 | -5 | -9 | 2 | 22 | -7
CCCN1CCCN(c2ccccc2C#N)CC1 | / | / | / | 6 | /
CCOc1ccc(NC(=S)N2CCCN(Cc3cccc(Cl)c3)C2)cc1 | 4 | -13 | -1 | -2 | -74*
CCc1ccc2c(c1)-c1ccccc1S(=O)(=O)N2CC(=O)Nc1c(C)cccc1C | / | / | / | 11 | /
O=S(=O)(Nc1ccon1)c1ccc(F)c(F)c1 | -5 | -6 | 6 | -1 | -81*
O=C1OC(c2ccc3ccccc3c2O)(c2ccc3ccccc3c2O)c2ccccc21 | 4 | 0 | -79* | 45 | ?
CCN1CCN(Cc2ccc(NC(=O)c3ccc(C)c(NC(=O)C(=O)c4c[nH]c5ccccc45)c3)cc2C(F)(F)F)CC1 | -9 | -13 | -77*! | 1 | -72*!
SMILES | PI4K2A inh | DRD3 agonist | PI5P4K alpha inh | LDHA inh | D3 antag
O=C1CN(C(=O)Cn2ccc3cc(OCc4ccccc4)ccc32)CCN1 | / | / | / | 6 | /
S=C(NC(=NCc1ccccc1)c1ccccc1)Nc1ccccc1 | / | / | / | -3 | /
O=C(COc1ccc2c(=O)c(-c3ccccc3)coc2c1)Nc1cccc(Cl)c1 | / | / | / | -4 | /
CNc1cncc(-c2ccc(O)cc2)n1 | -5 | 7 | -1 | 5 | 10
CCn1c(C)[n+](CCOCC[n+]2c(C)n(CC)c3cc(Cl)c(Cl)cc32)c2cc(Cl)c(Cl)cc21 | -3 | -14 | / | -43* | -6
COc1cccc(CC2(CO)CCCN(C/C=C/c3ccccc3OC)C2)c1 (stereo not given) | -5 | -5 | -1 | -4 | -82*
c1ccc(-c2csc(CN3CCCCC3)n2)cc1 | -6 | -17 | 3 | -11 | -50*
CCN(CC)CCn1c(NC(=O)c2ccc(C(F)(F)F)cc2)nc2ccccc21 | 2 | -11 | -5 | -2 | -54*
c1ccc(COc2ccc(OCCCN3CCCCC3)cc2)cc1 | 2 | 2 | -3 | -23 | -80*
CCN(CCO)Cc1cn[nH]c1-c1ccc(C)c(C)c1 | -1 | 3 | / | -15 | -66*
Cc1cccc(C(=O)NC2CCCc3ccccc32)c1C (stereo not given) | / | / | / | 2 | /
NC(=O)NC(=O)CSc1nc(-c2ccco2)nc2ccccc12 | / | / | / | 8 | /
Clc1ccc(-c2nnc(-c3ccc(Br)cc3)c(N3CCSCC3)n2)cc1 | 7 | -1 | / | -2 | -9
Cc1nnc(N2C(=O)C(O)=C(C(=O)c3ccco3)C2c2ccc(C(C)(C)C)cc2)s1 (stereo not given) | 3 | -18 | -17 | 1 | -83*
COC(=O)c1cc(Cl)c(NC(=O)c2ccc(C(C)(C)C)cc2)cc1OC | 2 | 70* | / | 3 | 29
CC(Oc1ccc(Cl)cc1Cl)C(=O)Nc1cccnc1 (stereo not given) | 4 | -3 | 10 | -1 | -53*
COc1ccc(CNC(=O)C2CCC(=O)N(CCCN3CCCC3=O)C2)c(OC)c1 (stereo not given) | 3 | 33* | 1 | -1 | 19
COc1ccc(NC(=O)N2CCN(c3cccc(C(F)(F)F)c3)CC2)cc1OC | -3 | -4 | 16 | 11 | -12
OC1CCN(c2nc(C(F)(F)F)nc3ccccc23)CC1 | / | / | / | 8 | /
Nc1nc2ccc([N+](=O)[O-])c(N)c2s1 | -4 | -3 | -58* | 2 | ?
Cc1ccc(S(=O)(=O)Nc2ccc3c(c2)nc(CCN2CCOCC2)n3C)cc1 | -3 | -7 | 4 | 0 | -3
COCCCNc1nc2ccccc2nc1NS(=O)(=O)c1ccc(OC)cc1 | -17 | 2 | -3 | -2 | 13
CCN1C=CC(=C2C(=O)c3ccccc3C2=O)C=C1 | -52* | -10 | / | -17 | -7
CCCS(=O)(=O)NC(=O)C1(C)CCN(C(=O)COc2ccc(Cl)cc2Cl)C1 (stereo not given) | 0 | 76* | -22 | -1 | 14

Assay outcomes as filed in PubChem BioAssay.
